Screens as filed in PubChem.
Mtb bLac sens – beta-lactam sensitization of Mtb H37Rv, H37Rv; inhibition, % at 25 µM; M. tuberculosis H37Rv growth with meropenem, percent inhibition; AID 434955, 2010; hit rate 0.27% among 330,000; call rule not given here;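 note: growth measured after seven days incubation then overnight dye step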
RecA intein inh – Mtb RecA intein splicing inhibitors, primary screen, biochemical, fluorescence, HTS | Protein RecA (Mycobacterium tuberculosis (strain ATCC 25618 / H37Rv)), P9WHJ3 | cell-free RecA intein splicing | inhibition, % (no concentration beside the values) | hit rate 0.75% among 290,000; in the data active = inhibition above about 30%
Mtb FBA inh – Mtb FBA enzyme inhibitors, primary screen, biochemical, fluorescence, strain H37Rv. Fructose-bisphosphate aldolase (Mycobacterium tuberculosis (strain ATCC 25618 / H37Rv)), …. purified M. tuberculosis FBA, fluorescence read-out. inhibition, % at 1 µM. hit rate 2.3% among 360,000. AID 588726, 2011; in the data active = inhibition above about 27%
Target sequence (P9WQA3 whole entry, looked up): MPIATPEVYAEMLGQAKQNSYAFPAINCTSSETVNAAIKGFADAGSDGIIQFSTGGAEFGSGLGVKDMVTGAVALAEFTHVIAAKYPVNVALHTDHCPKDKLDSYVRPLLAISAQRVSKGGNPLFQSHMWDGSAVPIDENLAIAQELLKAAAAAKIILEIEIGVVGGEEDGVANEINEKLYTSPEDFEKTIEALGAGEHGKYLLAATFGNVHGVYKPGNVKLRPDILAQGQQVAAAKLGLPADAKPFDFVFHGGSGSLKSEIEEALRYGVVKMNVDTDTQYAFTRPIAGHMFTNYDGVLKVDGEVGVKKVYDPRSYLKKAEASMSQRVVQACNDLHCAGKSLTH
CCHF vOTU inh – CCHFV vOTU protease inhibitors, primary screen, biochemical, Pep-AMC substrate, fluorescence. Crimean-Congo hemorrhagic fever virus L polyprotein viral ovarian tumor (vOTU) protease …. inhibition, % at 11.5 µM. hit rate 0.55% among 370,000
GDH-TPI inh – GDH-TPI coupling enzyme inhibitors, primary screen, artefact control for M. tuberculosis FBA inhibitor project, biochemical, absorbance, full deck; GDH-TPI coupled enzyme counterscreen, NADH absorbance; inhibition, % at 4.8 µM; hit rate 1.2% among 360,000; AID 588335, 2011
Each line names hits and unclear results; the compound was inactive in the other large screens. A selection: hits, their analogues and other compounds. The true share with any hit is near 4.2%. Cut-off read from the data, not from the text of the source, unless noted: active = inhibition above about 30%; inactive = the rest.

COc1cc(/C=N/N2C(=O)c3ccccc3C2=O)ccc1O	none
O=C(NN=Cc1ccc(F)cc1)c1ccccc1NS(=O)(=O)c1cccs1	none (no result: RecA intein inh)
COc1ccc(C2CC(c3cccs3)=NN2C(=O)c2ccccc2)cc1OC (configuration not stated)	none
Cc1c(C(=O)Nc2nc3ccccc3[nH]2)oc2ccccc12	GDH-TPI inh 33
CCOc1ccc(-n2c(SCC(=O)Nc3cccc4ccccc34)nnc2-c2ccccc2)cc1	none (no result: Mtb bLac sens, RecA intein inh, Mtb FBA inh, GDH-TPI inh)
O=C(NCCc1ccccc1F)c1ccc(Sc2ccccc2Cl)c([N+](=O)[O-])c1	none (no result: Mtb bLac sens, RecA intein inh, Mtb FBA inh, GDH-TPI inh)
O=C1c2ccc3c4c(ccc(c24)C(=O)N1c1cccc(O)c1)C(=O)N(c1cccc(O)c1)C3=O	GDH-TPI inh 35
Cc1sc(NC(=O)/C=C/C(=O)O)c(C(N)=O)c1-c1ccc(C(C)(C)C)cc1	RecA intein inh 61
Cc1cccn2c(=O)c3cc(C#N)c(=NC(=O)c4cccs4)n(CCCOC(C)C)c3nc12	Mtb FBA inh active
O=C(N/N=C/c1cc2ccccc2nc1Cl)c1ccncc1	none
Cc1cccc(-c2nc3cc(NC(=O)C4CCCO4)ccc3o2)c1 (configuration not stated)	Mtb FBA inh 114
CCOc1cc(/C=N/Nc2nc3ccccc3[nH]2)cc(Br)c1OCC(=O)N(C)C	GDH-TPI inh 34
CC(c1ccc(O)cc1)(c1ccc(O)cc1)c1ccc(CCBr)cc1	RecA intein inh 30.7
COc1nc(OC)nc(N2CCC(C(=O)N(C)Cc3ccccc3F)CC2)n1	none (no result: Mtb bLac sens, RecA intein inh, Mtb FBA inh, GDH-TPI inh)
Cc1ccccc1CNC(=O)CN1CCCc2ccccc21	none (no result: Mtb bLac sens, RecA intein inh, Mtb FBA inh, GDH-TPI inh)
CCC(=O)N(Cc1ccccc1)c1ccccc1C(=O)Nc1cc(OC)ccc1OC	none (no result: Mtb bLac sens, RecA intein inh, Mtb FBA inh, GDH-TPI inh)
Cc1ccc(S(=O)(=O)n2nc(OC(=O)c3ccco3)cc2N)cc1	none
COC(=O)[C@]12CCCCC=C1N(Cc1ccc(OC)cc1)C(=O)[C@@H]2CC(=O)N1CCC(c2ccccc2)CC1	none (no result: Mtb bLac sens, RecA intein inh, Mtb FBA inh, GDH-TPI inh)
CC(=O)N(/N=C1\Sc2ccccc2C1=O)c1ccc(C)cc1C	none
COc1ccccc1Oc1coc2cc(OC(=O)N3CCOCC3)ccc2c1=O	none
CNC(=O)/C(C#N)=C/c1ccc(OCCOc2ccccc2)cc1	GDH-TPI inh 40
O=c1oc2c(CN3CCCCC3)c(O)ccc2c2c1CCCC2	Mtb FBA inh active
Cc1c(O)c(CN2CCCCC2)cc2c1oc(=O)c1ccccc12	none
Cc1ccc(-c2nnc(Nc3ccc(C(=O)N(C)C)cc3)c3ccccc23)cc1S(=O)(=O)NCC1CCCO1 (configuration not stated)	none
COc1cc(/C=N\Nc2nc3ccccc3[nH]2)cc(OC)c1OC	GDH-TPI inh 36
CC(C)[C@H](NC(=O)C1CCCC1)C(=O)N1CCC[C@H]1C(=O)NCCc1ccccc1Cl	none (no result: Mtb bLac sens, RecA intein inh, Mtb FBA inh, GDH-TPI inh)
COc1ccc(-c2c(-c3ccc(OC)nc3)c3ccccc3n2C)cc1	none (no result: RecA intein inh)
COC(=O)c1cc2c(s1)-c1cc(F)ccc1OC2	Mtb FBA inh 61.7, GDH-TPI inh 30.6
COc1ccc(-c2c(C)oc3c(CN4CCCCC4C)c(O)ccc3c2=O)cc1 (configuration not stated)	Mtb FBA inh 174.4
Oc1ccccc1/C=N/Nc1nc2ccccc2o1	GDH-TPI inh 51
CC(=O)c1ccc(-c2ccc(/C=C(/Sc3n[nH]c(C)n3)C(=O)O)o2)cc1	GDH-TPI inh 39
O=C(N/N=C/c1cc(Br)c(O)c(Br)c1)c1cc2c(ccc3ccccc32)o1	GDH-TPI inh 33
CCCCCCCCN1C(=O)[C@@H](CC(=O)NCc2cccs2)C[C@@]2(C(=O)OC)C1=C[C@H](C(C)(C)C)O[C@@H]2C	none (no result: Mtb bLac sens, RecA intein inh, Mtb FBA inh, GDH-TPI inh)
CC(CC(=O)Nc1ccc2c(c1)c(=O)n(C)n2Cc1cccc(C(F)(F)F)c1)C(F)(F)F (configuration not stated)	Mtb FBA inh 126 (no result: Mtb bLac sens, RecA intein inh)
CCOC(=O)N[C@H](C(=O)N1CCC[C@H]1C(=O)NCc1ccccc1)C(C)C	none (no result: Mtb bLac sens, RecA intein inh, Mtb FBA inh, GDH-TPI inh)
CC(Cl)C(=O)N1c2ccccc2CCc2ccccc21 (configuration not stated)	none
CC(=O)c1ccc(N2CCN(C(=O)c3nn(C)c4c3CS(=O)(=O)c3ccccc3-4)CC2)cc1	GDH-TPI inh 41
N#Cc1cc2c(=O)n3ccccc3nc2n(Cc2ccco2)c1=NC(=O)c1ccco1	Mtb FBA inh 168
CCOC(=O)CC[C@@]1(C(=O)OCC)C[C@@H](CC(=O)NCCCOC)C(=O)N2CCCC=C21	none (no result: Mtb bLac sens, RecA intein inh, Mtb FBA inh, GDH-TPI inh)
C=CCN1C(=O)[C@@H](CC(=O)N2CCSCC2)[C@]2(C(=O)OC)CCCCC=C12	none (no result: Mtb bLac sens, RecA intein inh, Mtb FBA inh, GDH-TPI inh)
O=[N+]([O-])c1ccc(NCCCO)c(S(=O)(=O)N2CCOCC2)c1	GDH-TPI inh 40
O=C(NNc1cccc([N+](=O)[O-])c1)/C(=C\c1cccnc1)NC(=O)c1ccccc1	GDH-TPI inh 44
COc1cc(/C=C(\C#N)C(=O)Nc2ccc3c(c2)OCCO3)ccc1O	RecA intein inh 32
O=C(/C=C/C=C/c1ccc2c(c1)OCO2)N1CCCCC1	GDH-TPI inh 41 (no result: RecA intein inh)
Fc1ccccc1-c1n[nH]c(=S)n1N=Cc1cccc(OCc2ccccc2)c1	none (no result: Mtb bLac sens, RecA intein inh, Mtb FBA inh, GDH-TPI inh)
Oc1ccc(/C=N/Nc2ccc(Cl)nn2)cc1O	GDH-TPI inh 32
Cn1cc(/C=N/NC(=O)c2cccc([N+](=O)[O-])c2)c2ccccc21	GDH-TPI inh 37
c1ccc(OCc2nnc(SCc3nc4ccccc4[nH]3)n2-c2ccccc2)cc1	none (no result: Mtb bLac sens, RecA intein inh, Mtb FBA inh, GDH-TPI inh)
COc1ccccc1-c1coc2c(CN3CCCC(C)C3)c(O)ccc2c1=O (configuration not stated)	Mtb FBA inh active
Cc1ccc(C(=O)N2CCN(c3ccccc3)CC2)cc1C	none
O=C(NCc1ccco1)c1ccc2c(c1)N(Cc1ccc(Cl)cc1)CCS2	none
C=CCN1C(=O)[C@H](CC(=O)NCCC(C)C)[C@@]2(C(=O)OCC)CCCC=C12	none (no result: Mtb bLac sens, RecA intein inh, Mtb FBA inh, GDH-TPI inh)
CC1CCCCN1Cc1c(O)ccc2c(=O)c(-c3nc4ccccc4s3)c(N)oc12 (configuration not stated)	GDH-TPI inh 60.7
O=C1CSc2ccc(C(=O)N3CCCC(C(=O)N4CCCCC4)C3)cc2N1 (configuration not stated)	none (no result: Mtb bLac sens, RecA intein inh, Mtb FBA inh, GDH-TPI inh)
Cc1cc(NCc2ccccn2)n2c(nc3ccccc32)c1C#N	none (no result: Mtb bLac sens)
Cn1c2ccccc2c2cc(/C=N/NC(=O)c3ccc(N)cc3)ccc21	GDH-TPI inh 36
COc1ccc(C=CC(=O)c2ccc3cc(OC)c(OC)cc3c2)cc1OC	GDH-TPI inh 31 (no result: Mtb bLac sens, RecA intein inh)
